About 8,800 targets were measured; listed, in parts, are those with a hit and a random draw of the rest. About 0.5% of all pairs of compound and target were hits.
Legend:
Assay in all cases: log2 fold change, soluble protein after heating vs DMSO (PISA); higher = thermal stabilisation; K562 lysate, 10 uM; active = over 0.2 and 3.5 SD of the protein, either way, in both replicates (recomputed)
[1] = compound: CN1CC[C@H](c2c(O)cc(O)c3c(=O)cc(-c4ccccc4Cl)oc23)[C@H](O)C1 [alvocidib]
In short: (§1)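 Values give the log-two fold change in thermal stability against solvent controls, from duplicates. Crude K562 extract at 1 mg/mL protein, made by dounce homogenisation in PBS pH 7.4 with 1 mM MgCl2, was treated with 10 μM compound for 30 min. After 3 min heating across 48°C-58°C, aliquots were pooled, adjusted to 0.5% NP-40 at 4°C and centrifuged at 21,000xg for 90 min. The supernatant was measured by TMTpro 16plex LC-MS/MS with channel sums equalised.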

[2] = compound: CN1CCc2c(c3ccccc3n2Cc2ccc(C(=O)NO)cc2)C1 [Tubastatin A]
In short: as §1

[3] = compound: CNC(=O)C1=CC=CC=C1NC2=NC(=NC=C2Cl)NC3=C(C=C(C=C3)N4CCOCC4)OC
In short: as §1

[4] = compound: CNC(=O)c1ccc(Nc2ncc(C(F)(F)F)c(NCc3nccnc3N(C)S(C)(=O)=O)n2)cc1 [defactinib]
In short: as §1

[5] = compound: CNc1nc(-c2ccc3c(N)n[nH]c3c2)cc(N2C[C@@H](C(=O)NC3CCCCC3)CC[C@H]2C)n1
In short: as §1

[6] = compound: COC(=O)N[C@@H](C)CNc1nccc(-c2cn(C(C)C)nc2-c2cc(Cl)cc(NS(C)(=O)=O)c2F)n1 [encorafenib]
In short: as §1

[7] = compound: COC(=O)[C@H](CCSC)NC(=O)C1=C(C=C(C=C1)NC[C@H](CS)N)C2=CC=CC=C2
In short: as §1

[8] = compound: COc1cc(Nc2ncc3c(n2)-c2ccc(Cl)cc2C(c2c(F)cccc2OC)=NC3)ccc1C(=O)O [alisertib]
In short: as §1

[9] = compound: COc1cc2nc(-c3cc(F)ccc3O)nc(N[C@@H]3CNC[C@H]3C(C)(C)O)c2cc1OC
In short: as §1

[10] = compound: COc1cc2ncnc(Nc3ccc(F)c(Cl)c3)c2cc1OCCCN1CCOCC1 [gefitinib]
In short: as §1

[11] = compound: CS(=O)(=O)CCNCc1ccc(-c2ccc3ncnc(Nc4ccc(OCc5cccc(F)c5)c(Cl)c4)c3c2)o1 [lapatinib]
In short: as §1

[12] = compound: CS(=O)(=O)N1CCN(Cc2cc3nc(-c4cccc5[nH]ncc45)nc(N4CCOCC4)c3s2)CC1 [pictilisib]
In short: as §1

[13] = compound: C[C@@H](Oc1cc(-c2cnn(C3CCNCC3)c2)cnc1N)c1c(Cl)ccc(F)c1Cl [crizotinib]
In short: as §1

[14] = compound: C[C@H](C1=CC=C(C=C1)C(=O)NC2=C3C=CNC3=NC=C2)N
In short: as §1

[15] = compound: C[C@H](Nc1ncnc2nc[nH]c12)c1cc2cccc(Cl)c2c(=O)n1-c1ccccc1 [duvelisib]
In short: as §1

[16] = compound: Cc1cc(Nc2cc(CN3CCOCC3)c3nc(C)c(Cc4ccc(Cl)cc4F)n3n2)n[nH]1 [gandotinib]
In short: as §1

[17] = compound: Cc1cc(Nc2cc(N3CCN(C)CC3)nc(Sc3ccc(NC(=O)C4CC4)cc3)n2)n[nH]1 [tozasertib]
In short: as §1

[18] = compound: Cc1ccc(-n2nc(C(C)(C)C)cc2NC(=O)Nc2ccc(OCCN3CCOCC3)c3ccccc23)cc1 [doramapimod]
In short: as §1

[19] = compound: Cc1ccc(NC(=O)c2ccc(CN3CC[C@H](N(C)C)C3)c(C(F)(F)F)c2)cc1Nc1nccc(-c2cncnc2)n1 [bafetinib]
In short: as §1

[20] = compound: Cc1cccc(CC(=O)N2CCc3c2ccc(-c2cn(C)c4ncnc(N)c24)c3F)n1
In short: as §1

Measured: log2 fold change

PTPN6 isoform 4 (UniProt P29350)
Chain of UniProt P29350 (P29350 whole entry, looked up): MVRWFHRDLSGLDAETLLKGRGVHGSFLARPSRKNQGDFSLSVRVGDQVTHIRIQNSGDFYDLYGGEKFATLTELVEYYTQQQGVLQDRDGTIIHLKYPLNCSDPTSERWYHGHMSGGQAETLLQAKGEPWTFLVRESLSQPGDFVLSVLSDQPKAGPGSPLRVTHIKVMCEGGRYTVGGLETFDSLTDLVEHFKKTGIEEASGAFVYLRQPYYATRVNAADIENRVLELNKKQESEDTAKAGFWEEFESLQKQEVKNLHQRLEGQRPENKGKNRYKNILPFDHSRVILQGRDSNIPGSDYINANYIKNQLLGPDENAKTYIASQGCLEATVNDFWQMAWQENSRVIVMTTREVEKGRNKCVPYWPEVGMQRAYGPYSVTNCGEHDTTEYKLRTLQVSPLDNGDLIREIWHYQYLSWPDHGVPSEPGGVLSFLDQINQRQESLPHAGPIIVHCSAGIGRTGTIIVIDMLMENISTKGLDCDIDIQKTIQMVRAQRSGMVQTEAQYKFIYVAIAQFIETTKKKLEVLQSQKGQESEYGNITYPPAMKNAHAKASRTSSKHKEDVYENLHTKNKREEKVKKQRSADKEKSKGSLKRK
inactive: [1] -0.12 | [2] -0.185 | [3] 0.037 | [4] -0.015 | [5] -0.008 | [6] 0.028 | [7] 0.261 | [8] -0.218 | [9] -0.034 | [10] 0.045 | [11] -0.227 | [12] -0.058 | [13] 0.02 | [14] -0.038 | [15] -0.013 | [16] -0.28 | [17] 0 | [18] 0.015 | [19] -0.278 | [20] 0.135

PDIA4 (UniProt P13667)
inactive: [1] 0.025 | [2] 0.05 | [3] -0.008 | [4] -0.042 | [5] -0.012 | [6] -0.011 | [7] -0.027 | [8] -0.007 | [9] -0.001 | [10] -0.011 | [11] -0.018 | [12] 0.006 | [13] 0.09 | [14] 0.029 | [15] -0.011 | [16] -0.026 | [17] 0 | [18] -0.057 | [19] 0.014 | [20] -0.045

PIGO (UniProt Q8TEQ8)
inactive: [1] 0.038 | [2] -0.112 | [3] -0.095 | [4] 0.046 | [5] 0.143 | [6] 0.019 | [7] -0.121 | [8] 0.061 | [9] -0.073 | [10] 0.013 | [11] 0.047 | [12] 0.133 | [13] -0.02 | [14] 0.019 | [15] 0.076 | [16] -0.193 | [17] 0.117 | [18] -0.186 | [19] -0.026 | [20] 0.037

PGLS (UniProt O95336)
inactive: [1] 0.177 | [2] 0.09 | [3] 0.061 | [4] 0.231 | [5] 0.016 | [6] 0.017 | [7] 0.019 | [8] 0.03 | [9] -0.087 | [10] -0.163 | [11] 0.068 | [12] 0.011 | [13] 0 | [14] 0.206 | [15] 0.033 | [16] -0.084 | [17] 0.008 | [18] 0.004 | [19] -0.031 | [20] -0.14

PDCD10 (UniProt Q9BUL8)
Chain of UniProt Q9BUL8 (Q9BUL8 whole entry, looked up): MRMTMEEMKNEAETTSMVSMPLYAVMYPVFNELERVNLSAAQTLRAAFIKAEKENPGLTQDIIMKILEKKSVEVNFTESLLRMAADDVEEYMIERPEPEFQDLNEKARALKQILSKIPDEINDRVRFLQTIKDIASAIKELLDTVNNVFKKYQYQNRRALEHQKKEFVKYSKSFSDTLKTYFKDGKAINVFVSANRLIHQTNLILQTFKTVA
inactive: [1] -0.053 | [2] -0.002 | [3] 0.013 | [4] 0.029 | [5] -0.005 | [6] -0.019 | [7] 0.034 | [8] 0.01 | [9] 0.05 | [10] -0.025 | [11] -0.016 | [12] -0.014 | [13] -0.005 | [15] -0.007 | [16] 0.112 | [17] 0.023 | [18] -0.013 | [19] -0.033 | [20] 0.031
active: [14] -0.254

PXMP4 (UniProt Q9Y6I8)
Chain of UniProt Q9Y6I8 (Q9Y6I8 whole entry, looked up): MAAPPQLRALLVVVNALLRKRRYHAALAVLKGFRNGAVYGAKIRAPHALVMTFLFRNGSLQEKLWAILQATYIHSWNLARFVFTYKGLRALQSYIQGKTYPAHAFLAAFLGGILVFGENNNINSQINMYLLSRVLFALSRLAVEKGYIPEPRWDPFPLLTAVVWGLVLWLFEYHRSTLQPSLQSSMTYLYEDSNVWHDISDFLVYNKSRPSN
inactive: [1] 0 | [2] -0.015 | [3] 0.012 | [4] -0.028 | [6] 0.033 | [7] 0.092 | [8] -0.039 | [9] -0.009 | [10] -0.039 | [11] -0.071 | [12] 0.066 | [13] -0.29 | [14] -0.068 | [15] -0.112 | [16] -0.221 | [17] -0.034 | [18] 0.238 | [19] -0.148 | [20] 0.194
active: [5] 0.736

PPME1 isoform 4 (UniProt Q9Y570)
inactive: [1] 0.01 | [2] 0.024 | [3] 0.008 | [4] 0.024 | [5] 0.002 | [6] -0.001 | [7] -0.066 | [8] 0.031 | [9] 0.005 | [10] 0.002 | [11] -0.014 | [12] 0.009 | [13] 0.005 | [14] -0.014 | [15] 0.002 | [16] -0.002 | [17] 0.048 | [18] 0.026 | [19] 0.052 | [20] -0.006

PPIL3 (UniProt Q9H2H8)
Chain of UniProt Q9H2H8 (Q9H2H8 whole entry, looked up): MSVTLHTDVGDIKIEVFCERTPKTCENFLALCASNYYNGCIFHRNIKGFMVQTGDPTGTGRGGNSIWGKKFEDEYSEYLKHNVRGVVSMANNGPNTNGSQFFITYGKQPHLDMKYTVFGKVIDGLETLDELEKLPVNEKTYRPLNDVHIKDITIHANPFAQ
inactive: [1] -0.105 | [2] -0.044 | [3] 0 | [4] -0.115 | [5] 0.012 | [6] 0.011 | [7] 0.008 | [8] -0.033 | [9] 0.018 | [10] -0.02 | [11] 0.05 | [12] -0.062 | [13] 0.079 | [14] -0.115 | [15] -0.009 | [16] 0.084 | [17] -0.019 | [18] 0 | [19] -0.037 | [20] 0.08

PCBP2 isoform 3 (UniProt Q15366)
Chain of UniProt Q15366 (Q15366 whole entry, looked up): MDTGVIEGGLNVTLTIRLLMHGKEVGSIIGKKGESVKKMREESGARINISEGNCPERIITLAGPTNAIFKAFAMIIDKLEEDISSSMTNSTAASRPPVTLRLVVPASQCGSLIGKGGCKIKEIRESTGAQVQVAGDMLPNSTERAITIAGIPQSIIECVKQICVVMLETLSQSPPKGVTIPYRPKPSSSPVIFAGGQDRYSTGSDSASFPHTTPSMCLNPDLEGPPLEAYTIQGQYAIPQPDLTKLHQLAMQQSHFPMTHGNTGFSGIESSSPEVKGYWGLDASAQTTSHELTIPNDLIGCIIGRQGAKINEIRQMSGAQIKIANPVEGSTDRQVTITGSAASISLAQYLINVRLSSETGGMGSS
inactive: [1] 0.038 | [2] -0.074 | [3] 0.017 | [4] 0.006 | [5] -0.075 | [6] 0.049 | [7] -0.048 | [8] -0.001 | [9] -0.006 | [10] -0.009 | [11] -0.013 | [12] -0.008 | [13] 0.079 | [14] -0.005 | [15] -0.015 | [16] -0.023 | [17] 0.014 | [18] 0.012 | [19] 0.002 | [20] -0.042

PRKCA (UniProt P17252)
inactive: [1] 0.034 | [2] -0.005 | [3] -0.027 | [4] 0.032 | [5] -0.041 | [6] 0.048 | [7] -0.041 | [8] -0.031 | [9] 0.133 | [10] -0.038 | [11] -0.041 | [12] -0.021 | [13] -0.019 | [14] 0.054 | [15] -0.057 | [16] -0.207 | [17] 0.021 | [18] -0.023 | [19] -0.069 | [20] -0.079

PHKG2 (UniProt P15735)
inactive: [1] 0.107 | [2] -0.044 | [3] 0.268 | [4] 0.001 | [5] 0.033 | [6] -0.039 | [7] 0.056 | [8] -0.045 | [9] 0.192 | [10] 0.03 | [11] -0.07 | [12] -0.069 | [13] 0.166 | [14] 0 | [15] -0.008 | [16] 0.061 | [17] -0.051 | [18] 0.031 | [19] 0.015 | [20] -0.107

PIK3CB (UniProt P42338)
active: [12] 0.497 | [15] 0.645
inactive: [1] -0.002 | [2] -0.123 | [3] 0.056 | [4] -0.044 | [5] -0.013 | [6] -0.02 | [7] -0.126 | [8] -0.01 | [9] -0.011 | [10] -0.019 | [11] -0.007 | [13] -0.068 | [14] 0.022 | [16] 0.096 | [17] 0.017 | [18] -0.006 | [19] -0.034 | [20] 0.012

PTMA (UniProt P06454)
Chain of UniProt P06454 (P06454 whole entry, looked up): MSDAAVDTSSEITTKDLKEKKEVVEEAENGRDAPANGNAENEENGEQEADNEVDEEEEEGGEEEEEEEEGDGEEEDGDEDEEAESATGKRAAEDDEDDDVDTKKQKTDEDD
active: [14] 0.505 | [20] -0.375
inactive: [1] 0.194 | [2] 0.09 | [3] -0.104 | [4] 0.049 | [5] 0.007 | [6] -0.003 | [7] -0.038 | [8] 0.01 | [9] 0.042 | [10] 0.014 | [11] -0.059 | [12] -0.014 | [13] 0.08 | [15] 0.009 | [16] -0.277 | [17] 0.012 | [18] -0.031 | [19] 0.058

PLEKHA5 isoform 6 (UniProt Q9HAU0)
Chain of UniProt Q9HAU0 (Q9HAU0 whole entry, looked up): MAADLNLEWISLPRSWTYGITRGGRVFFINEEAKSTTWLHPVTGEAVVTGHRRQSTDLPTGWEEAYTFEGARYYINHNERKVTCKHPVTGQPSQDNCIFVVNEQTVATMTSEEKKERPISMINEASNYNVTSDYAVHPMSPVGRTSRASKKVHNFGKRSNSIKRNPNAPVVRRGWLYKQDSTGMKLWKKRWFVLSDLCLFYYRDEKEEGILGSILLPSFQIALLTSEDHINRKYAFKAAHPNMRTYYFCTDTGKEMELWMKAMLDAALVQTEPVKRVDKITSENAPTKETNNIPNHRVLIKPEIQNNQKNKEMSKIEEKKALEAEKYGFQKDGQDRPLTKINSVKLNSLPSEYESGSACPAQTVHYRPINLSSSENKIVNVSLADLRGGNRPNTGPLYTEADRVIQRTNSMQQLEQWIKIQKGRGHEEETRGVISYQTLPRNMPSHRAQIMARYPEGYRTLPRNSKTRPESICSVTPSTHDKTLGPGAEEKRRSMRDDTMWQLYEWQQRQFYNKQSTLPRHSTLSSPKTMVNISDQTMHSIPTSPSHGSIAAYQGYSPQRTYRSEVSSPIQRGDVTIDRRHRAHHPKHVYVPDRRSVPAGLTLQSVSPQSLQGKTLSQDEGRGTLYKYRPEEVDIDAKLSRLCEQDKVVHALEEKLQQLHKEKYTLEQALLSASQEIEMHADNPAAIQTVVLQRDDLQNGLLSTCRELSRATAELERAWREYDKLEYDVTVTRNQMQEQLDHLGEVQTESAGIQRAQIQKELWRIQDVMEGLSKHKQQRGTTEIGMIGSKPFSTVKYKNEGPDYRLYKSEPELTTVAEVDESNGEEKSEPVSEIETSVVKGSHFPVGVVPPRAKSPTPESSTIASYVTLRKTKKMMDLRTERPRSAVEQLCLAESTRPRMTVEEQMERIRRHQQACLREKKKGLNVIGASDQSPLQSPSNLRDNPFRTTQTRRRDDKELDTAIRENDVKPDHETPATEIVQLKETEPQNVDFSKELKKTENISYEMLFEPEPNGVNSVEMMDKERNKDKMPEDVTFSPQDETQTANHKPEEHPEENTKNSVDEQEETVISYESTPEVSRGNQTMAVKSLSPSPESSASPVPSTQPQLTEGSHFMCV
inactive: [1] -0.11 | [2] -0.074 | [3] 0.02 | [4] 0.065 | [5] 0.006 | [6] -0.016 | [7] 0.054 | [8] 0.035 | [9] -0.03 | [10] -0.039 | [11] 0.003 | [12] -0.054 | [13] 0.006 | [14] -0.033 | [15] -0.032 | [16] 0.093 | [17] 0.002 | [18] -0.028 | [19] -0.061 | [20] 0.002

PRPF6 (UniProt O94906)
Chain of UniProt O94906 (O94906 whole entry, looked up): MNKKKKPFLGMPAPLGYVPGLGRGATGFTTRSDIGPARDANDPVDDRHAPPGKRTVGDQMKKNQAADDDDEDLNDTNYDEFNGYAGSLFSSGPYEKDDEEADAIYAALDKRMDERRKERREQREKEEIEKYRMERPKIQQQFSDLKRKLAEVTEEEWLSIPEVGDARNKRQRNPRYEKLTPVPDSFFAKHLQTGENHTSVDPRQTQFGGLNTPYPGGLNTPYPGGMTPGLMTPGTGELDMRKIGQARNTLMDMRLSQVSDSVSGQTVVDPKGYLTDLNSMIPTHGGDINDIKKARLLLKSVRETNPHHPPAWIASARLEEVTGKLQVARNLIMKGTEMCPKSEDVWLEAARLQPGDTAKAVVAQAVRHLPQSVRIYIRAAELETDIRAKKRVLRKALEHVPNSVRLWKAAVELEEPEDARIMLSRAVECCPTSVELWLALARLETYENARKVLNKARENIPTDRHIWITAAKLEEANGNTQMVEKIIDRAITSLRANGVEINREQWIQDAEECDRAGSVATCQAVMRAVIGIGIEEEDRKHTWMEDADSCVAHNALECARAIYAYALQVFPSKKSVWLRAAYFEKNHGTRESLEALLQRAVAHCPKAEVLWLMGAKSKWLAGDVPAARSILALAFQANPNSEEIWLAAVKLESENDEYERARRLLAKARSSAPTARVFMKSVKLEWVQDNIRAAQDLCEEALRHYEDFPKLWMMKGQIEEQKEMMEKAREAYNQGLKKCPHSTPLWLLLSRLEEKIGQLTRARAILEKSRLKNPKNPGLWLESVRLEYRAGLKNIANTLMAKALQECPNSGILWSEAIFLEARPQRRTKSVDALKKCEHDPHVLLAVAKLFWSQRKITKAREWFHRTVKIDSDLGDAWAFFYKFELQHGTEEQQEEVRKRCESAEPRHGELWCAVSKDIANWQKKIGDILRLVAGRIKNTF
inactive: [1] 0.006 | [2] -0.096 | [3] 0.01 | [4] 0.025 | [5] -0.011 | [6] 0.024 | [8] 0.008 | [9] 0.009 | [10] -0.016 | [11] -0.008 | [12] 0.009 | [13] -0.06 | [14] -0.023 | [15] -0.023 | [16] -0.08 | [17] 0.023 | [18] 0.064 | [19] -0.056 | [20] 0.031
active: [7] 0.22

PI4K2B (UniProt Q8TCG2)
Chain of UniProt Q8TCG2 (Q8TCG2 whole entry, looked up): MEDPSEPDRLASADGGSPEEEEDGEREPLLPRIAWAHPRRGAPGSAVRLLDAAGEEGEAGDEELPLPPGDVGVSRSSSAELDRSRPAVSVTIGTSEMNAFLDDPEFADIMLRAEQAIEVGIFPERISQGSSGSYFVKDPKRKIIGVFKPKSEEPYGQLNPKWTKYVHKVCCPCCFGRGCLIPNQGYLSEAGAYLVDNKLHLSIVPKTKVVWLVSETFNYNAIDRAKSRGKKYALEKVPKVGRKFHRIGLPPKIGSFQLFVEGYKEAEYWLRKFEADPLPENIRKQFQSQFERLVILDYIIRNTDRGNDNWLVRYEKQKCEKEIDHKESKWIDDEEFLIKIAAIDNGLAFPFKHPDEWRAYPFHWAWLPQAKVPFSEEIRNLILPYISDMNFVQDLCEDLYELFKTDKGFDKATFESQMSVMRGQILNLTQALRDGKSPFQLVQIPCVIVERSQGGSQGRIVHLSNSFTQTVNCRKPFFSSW
inactive: [1] -0.263 | [2] 0.12 | [3] -0.04 | [4] -0.081 | [5] -0.057 | [6] 0.041 | [7] -0.005 | [8] -0.068 | [9] -0.011 | [10] 0.107 | [11] 0.009 | [12] 0.039 | [13] -0.203 | [14] 0.134 | [15] 0.143 | [16] 0.041 | [17] 0.019 | [18] -0.026 | [19] -0.017 | [20] 0.003

— the supplement of paper PMC10849652
